TEAD-YAP block = TEAD-YAP interaction inhibition, primary screen, TEAD-YAP interaction inhibitor project, luminescence, HEK-TIYL cells; TEAD-Gal4/YAP UAS-luciferase luminescence; inhibition, % at 9.12 µM; AID 1259422, 2018; 640,000 compounds, 1.4% hits; in the data active means inhibition above about 32%
MITF inh = MITF inhibitors, primary screen, biochemical, AlphaScreen, human; inhibition, % at 2.6 µM; 650,000 compounds, 0.91% hits; Microphthalmia-associated transcription factor (Homo sapiens), O75030; AlphaScreen MITF homodimerization, bead proximity signal; in the data active means inhibition above about 50%
Target sequence (O75030 whole entry, looked up): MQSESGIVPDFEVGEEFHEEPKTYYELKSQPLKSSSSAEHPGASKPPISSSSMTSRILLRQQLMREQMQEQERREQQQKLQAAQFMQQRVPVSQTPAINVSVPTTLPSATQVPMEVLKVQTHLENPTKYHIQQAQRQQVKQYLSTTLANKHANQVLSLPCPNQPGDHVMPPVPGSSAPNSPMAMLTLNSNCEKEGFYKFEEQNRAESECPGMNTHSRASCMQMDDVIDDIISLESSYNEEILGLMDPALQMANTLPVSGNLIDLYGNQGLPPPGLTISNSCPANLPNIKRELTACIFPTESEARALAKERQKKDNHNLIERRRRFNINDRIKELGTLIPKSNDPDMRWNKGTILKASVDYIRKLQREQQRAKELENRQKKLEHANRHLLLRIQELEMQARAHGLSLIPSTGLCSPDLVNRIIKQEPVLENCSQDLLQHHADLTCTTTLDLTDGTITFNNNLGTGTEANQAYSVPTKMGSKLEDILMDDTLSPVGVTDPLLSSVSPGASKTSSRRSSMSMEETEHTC
GPR151 activ = activators of human GPR151, primary screen, cell-based, PathHunter beta-arrestin, luminescence; activation, % at 11.2 µM; PathHunter beta-arrestin GPR151 cells; 650,000 compounds, 1% hits; in the data active means activation above about 4.9%
FBW7 act = FBW7 E3 ligase activators, primary screen, biochemical, AlphaScreen, human. normalized activity (activation), % at 26.1 µM. F-box/WD repeat-containing protein 7 (Homo sapiens), Q969H0. 650,000 compounds, 0.13% hits. AlphaScreen FBW7–phospho-cyclin E peptide binding, activator screen. AID 1259310, 2017; in the data active means normalized activity above about 1.9%;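 further: purified mutant Fbw7 with reduced substrate affinity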
MITF inh conf = MITF inhibitors, retest of hits, confirmation, biochemical, AlphaScreen, triplicate | shares compounds with MITF inh | AlphaScreen MITF homodimerization, biotin/His-MITF beads | inhibition, % at 2.6 µM | 4,700 compounds, 16% hits | AID 1259372, 2018;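 active means inhibition above a cutoff derived from the DMSO control wells, cut at about 28% in these data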;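 further: inhibitors lower the bead chemiluminescence by keeping MITF from dimerizing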
AS interf DR = AlphaScreen optical interference compounds, dose response, counter-screen, biochemical, HTS; AlphaScreen optical interference counterscreen, cell-free; IC50, µM; shares compounds with MITF inh; 480 compounds, 6% hits; call rule not given here
AS interf ctr = AlphaScreen optical interference compounds, counter-screen for MITF inhibitor project, biochemical, triplicate; shares compounds with MITF inh; AID 1259376, 2018; 4,700 compounds, 7.6% hits; inhibition, % at 2.6 µM; LysRS AlphaScreen counterscreen, signal interference;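 active means inhibition above a cutoff derived from the DMSO control wells, cut at about 30% in these data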
Of the large screens only hits and unclear results are named; the others gave an inactive call (follow-up assays come after a bar, where shown). The list is not random: actives were taken first. Their share in the collection is about 3.5%.

CC1(C)CC(=O)C/C(=N/NC(=O)c2ccc(Br)cc2)C1	none
CN(C)CCn1c2ccccc2n2cc(-c3ccc(-c4ccccc4)cc3)nc12	none
O=S(=O)(c1ccc(-c2csc(N3N=C(c4cccs4)CC3c3ccc(F)cc3)n2)cc1)N1CCCC1 (stereo not drawn)	none
Oc1cccc(Nc2nc(NCc3ccco3)c3ccccc3n2)c1	none
CC1(C)CC(=NNC(=O)c2ccncc2)CC(C)(C)N1	none
COc1ccc(CN2CCN(Cc3ccc(F)cc3)CC2)c(OC)c1OC	MITF inh 59.9 | MITF inh conf inactive | AS interf ctr inactive
CC(C)=CC(=O)Nc1nnc(Cc2ccccc2)s1	MITF inh 84.1 | MITF inh conf inactive | AS interf ctr inactive
O=S(=O)(c1ccccc1)N1CCN(CC(O)COCc2ccco2)CC1 (stereo not drawn)	MITF inh 93.7 | MITF inh conf inactive | AS interf ctr inactive
S=c1[nH]nc(-c2ccco2)n1/N=C/C=C/c1ccco1	MITF inh 73 | MITF inh conf 33 | AS interf DR inactive | AS interf ctr inactive
C=CC1=C(C(=O)O)N2C(=O)[C@@H](NC(=O)/C(=N\O)c3csc(N)n3)[C@H]2SC1 (stereo in doubt)	MITF inh 59 | MITF inh conf 59 | AS interf ctr 46
O=[N+]([O-])c1ccccc1CN1CCN(Cc2c[nH]c3ccccc23)CC1	MITF inh 62 | MITF inh conf inactive | AS interf ctr inactive
CC1(C2CC2)NC(=O)N(CC(=O)Nc2ccc(S(=O)(=O)N3CCCCC3)cc2)C1=O (stereo not drawn)	MITF inh 62 | MITF inh conf inactive | AS interf ctr inactive
CCC(=O)N(Cc1ccccc1)Cc1cc2cc3c(cc2[nH]c1=O)OCO3	none
O=C(c1ccc(S(=O)(=O)c2ccccc2Cl)c([N+](=O)[O-])c1)N1CCN(c2ccccc2Cl)CC1	none
COc1cc(NC2=CC(=O)CC(C)(C)C2)c(OC)cc1Cl	none
O=C(NCc1cccnc1)c1ccc(NC(=O)c2cccs2)cc1	none
NNc1nc(NN)nc(Nc2ccccc2)n1	MITF inh 65 | MITF inh conf 97 | AS interf ctr 100
CCCS(=O)(=O)c1ncc(Cl)c(C(=O)Nc2cc(C)ccc2C)n1	none
O=C(NCc1ccco1)C1CCN(Cc2cccc(Cl)c2Cl)CC1	MITF inh 51 | MITF inh conf inactive | AS interf ctr inactive
Cc1cc(C)c(-n2nnnc2SCC(=O)NCCc2ccccc2)c(C)c1	none
COC(=O)c1cc(Cl)c(NC(=O)c2cccs2)cc1OC	none
COc1cccc(Cc2nc3c(OC)cc(-c4cn[nH]c4)cc3c(=O)[nH]2)c1	none
Cc1cc(C)nc(NS(=O)(=O)c2ccc(Nc3nc(-c4ccc(C)c(C)c4)cs3)cc2)n1	none
Nc1nnnn1/N=C/c1ccc(-c2ccc(F)c(Cl)c2)o1	MITF inh 83.3 | MITF inh conf inactive | AS interf ctr inactive
COc1ccc(Cl)cc1C(=O)Nc1c2c(nn1-c1ccccc1C)CS(=O)(=O)C2	none
Cc1ccc(C2/C(=C(\O)c3ccc(Br)cc3)C(=O)C(=O)N2c2nccs2)cc1 (stereo not drawn)	none
O=[N+]([O-])c1ccc(N2CCN(S(=O)(=O)c3ccccc3)CC2)cc1NC1CC1	MITF inh 71 | MITF inh conf inactive | AS interf ctr inactive
CC1CCCN(C(=O)C2CCN(Cc3ccccc3F)CC2)C1 (stereo not drawn)	MITF inh 67.4 | MITF inh conf inactive | AS interf ctr inactive
Cc1cccc(Nc2nc(-c3ccc(O)cc3)cs2)c1	MITF inh 67.2 | MITF inh conf inactive | AS interf ctr inactive
COc1ccccc1N1CCN(CC(=O)c2ccc(F)cc2)CC1	MITF inh 68.9 | MITF inh conf inactive | AS interf ctr inactive
COc1ccccc1CN1CCC(N2CCN(c3ccccc3)CC2)CC1	MITF inh 68 | MITF inh conf inactive | AS interf ctr inactive
O=C1CSC(c2ccccc2F)N1c1cccc(Cl)c1 (stereo not drawn)	none
O=C(C1CCN(Cc2ccccc2)CC1)N1CCN(Cc2ccccc2)CC1	MITF inh 55 | MITF inh conf inactive | AS interf ctr inactive
Cc1ccc(C(=O)Cn2nnc(-c3ccc(N)cc3)n2)cc1	MITF inh 73 | MITF inh conf inactive | AS interf ctr inactive
CCN(CC)c1nc(Nc2cc(OC)c(OC)c(OC)c2)nc(Nc2cc(OC)c(OC)c(OC)c2)n1	none
COc1ccccc1/C=C/C(=O)N1CCN(c2ccccc2OC)CC1	none
O=C(/C=C/c1ccccc1)Nc1ccc(S(=O)(=O)N2CCc3ccccc32)cc1	none
CCOC(=O)COc1ccc(C=O)cc1OCC	MITF inh 76.2 | MITF inh conf inactive | AS interf ctr inactive
ClC1(Cl)CC1CNc1ncnc2sc3c(c12)CCC3 (stereo not drawn)	MITF inh 60 | MITF inh conf inactive | AS interf ctr inactive
c1ccc(Nc2nc(Nc3ccccc3)nc(Oc3ccccc3)n2)cc1	none
O=C(/C=C/c1ccco1)Nc1c[nH]c(=O)[nH]c1=O	MITF inh 52 | MITF inh conf 32 | AS interf DR inactive | AS interf ctr inactive
CCN(CC)CCCNCc1ccc(Cl)cc1	MITF inh 51.2 | MITF inh conf inactive | AS interf ctr inactive
CC(C)NC(=O)CCCc1nc(-c2ccccc2Cl)no1	MITF inh 68 | MITF inh conf inactive | AS interf ctr inactive
CCc1ccccc1NC(=S)N(Cc1ccccc1)Cc1ccccn1	none
CCc1ccccc1OCC(=O)NCCc1ccccc1	none
CCCCCc1ccc(-c2ccc(C(=O)Oc3ccc(CC)cc3)cc2)nc1	none
O=C(NCc1nc2ccccc2[nH]1)c1cccc(Nc2ccc3ncccc3c2)n1	none
COC(=O)CN(c1ccccn1)S(=O)(=O)c1ccccc1	MITF inh 61 | MITF inh conf inactive | AS interf ctr inactive
CC1=C(C(=O)N2CCOCC2)C(c2ccc(C)cc2)NC(=S)N1 (stereo not drawn)	MITF inh 70 | MITF inh conf inactive | AS interf ctr inactive
NC(=O)Cn1nnc(-c2ccccc2NC(=O)C2CCCCC2)n1	MITF inh 84.2 | MITF inh conf inactive | AS interf ctr inactive

Compound activity: PubChem, The Scripps Research Institute Molecular Screening Center
